According to ChEMBL document CHEMBL3988442, “University of Dundee, Small-Polar-MMV Screening Library” (2021):
In all, about 48,000 compounds went through this assay and about 13,000 (27%) showed an effect of 50% or more. The list shows a part of the results.

What follows are compounds tested on Wolbachia pipientis (assay: Anti-Wolbachia Cell-Based Screen). Details: 5 µM.
Assay type: functional
Design: scale not given: in the data most compounds retested in dose-response had high values

| SMILES | Percent Effect [%] |
| --- | --- |
| OCC1CCCN1c1cc(NCc2ccsc2)ncn1 (stereo unspecified) | 106 |
| COC(=O)N1CC2=CC(C)(C)COc3ccc(OC)c(c32)C1 | 125.4 |
| CCn1nc(C)c2nc(C(C)C)nc(NCCCO)c21 | 5.791 |
| O=C(Cc1cccs1)N1CCOCC1CO (stereo unspecified) | -3.953 |
| COC(=O)c1cccc(S(=O)(=O)Nc2ncc(C)s2)c1 | -16.51 |
| Cc1ccc(F)cc1-n1c(CN(C)S(C)(=O)=O)n[nH]c1=O | 117.3 |
| O=C1CCC2(CCCN(C(=O)c3cscn3)C2)CN1CCc1c[nH]cn1 (stereo unspecified) | -10.65 |
| COCC(=O)N[C@H]1C[C@H]2C(=O)NC[C@@H](CCC(=O)NC3CC3)N2C1 | -1.651 |
| CCNC(=O)N1CCC(OC)c2ccccc2N(CC(=O)NC)C(=O)C1 (stereo unspecified) | 67.66 |
| CS(=O)(=O)N1CCC(C(=O)Nc2nnc(C(F)(F)F)[nH]2)CC1 | 11.43 |
| NC[C@H]1CC[C@H](C(NC(=O)CC2CCCC2)c2ccccn2)CC1 (stereo partly specified) | 151 |
| COc1ccccc1S(=O)(=O)NCC(c1cccn1C)N(C)C (stereo unspecified) | 1.51 |
| COCCC(=O)N1CCC(c2nc(O)cc(-c3ccncc3)n2)C1 (stereo unspecified) | 95 |
| Cc1nnc(SCCC(=O)N(C)Cc2ccc(F)cc2Cl)[nH]1 | 5.698 |
| O=C(NC1CCC(C(=O)N2CCSCC2)CC1)N1CCC1 (stereo unspecified) | 3.195 |
| Cn1ccnc1CN1CCC2(CCC(=O)N2CCN2CCCC2)CC1.O=C(O)C(F)(F)F.O=C(O)C(F)(F)F | 107.9 |
| COc1cccc(CN(C(=O)Nc2nncs2)C2CCC(O)CC2)c1 (stereo unspecified) | 4.875 |
| COc1ccc2c(c1)CC(C(=O)N(C)Cc1noc3c1CCCC3)CO2 (stereo unspecified) | -16.58 |
| CSCc1noc(CNC(=O)c2cc(C)c(C)[nH]c2=O)n1 | -3.67 |

| SMILES | Percent Effect [%] |
| --- | --- |
| Cc1nn(C)cc1CN1CCc2nc(-c3cccnc3)nc(O)c2C1 | 87.93 |
| CC(NC(=O)Nc1nccs1)c1cccnc1 (stereo unspecified) | -1.338 |
| CCN(Cc1ccco1)C(=O)NCc1nnc2n1CCCCC2 | 0.3449 |
| NC(=O)CSc1ccccc1NC(=O)CC1C=CCC1 (stereo unspecified) | 119.4 |
| Cc1ccc(CN2CCc3ncnc(OC(C)C)c3CC2)s1.O=C(O)C(F)(F)F | -2.547 |
| CN(CCCOc1ccccc1)S(=O)(=O)N1CCOCC1 | 2.231 |
| CN1CCOC(CNC(=O)Cc2coc(-c3ccccc3)n2)C1 (stereo unspecified) | 107.6 |
| O=C(CN1CCOC1=O)N(Cc1ccccc1)Cc1nccs1 | 101.3 |
| CCN1c2ccc(-c3cncn3CCCn3ccnc3C)cc2CC1C.Cl (stereo unspecified) | 77.37 |
| CN(Cc1ccccn1)C(=O)CC1CCOc2ccccc21 (stereo unspecified) | -4.334 |
| CN1C[C@H]2CN(C(=O)c3ccc4c(c3)OCO4)CCN2C1=O | 3.165 |
| COCCCn1ccc(NC(=O)NCCn2ccnc2)n1 | -3.976 |
| O=C(CC1CCCC1)N[C@H]1CN(Cc2c[nH]cn2)C[C@@H]1C1CC1 | -0.5907 |
| Cc1ncsc1-c1nc(Cc2cccs2)nn1C1CCN(C)CC1 | -9.082 |
| O=C(O)C(=O)O.c1ccc2c(c1)SCCC2NCc1ccc(N2CCOCC2)cc1 (stereo unspecified) | -0.4171 |
| CCc1c(C)nc2n(c1=O)CC(C(=O)Nc1nccs1)CS2 (stereo unspecified) | 17.24 |
| O=c1[nH]nc2c(S(=O)(=O)N3CCCCC3)cccn12 | 132.6 |
| O=C(c1cnc(NCCC2CCCO2)c(Cl)c1)N1CCOCC1 (stereo unspecified) | -6.598 |
| CCCN1CC2(CCN(c3cc(C4CC4)ncn3)CC2)CC1C(=O)O (stereo unspecified) | -4.033 |

| SMILES | Percent Effect [%] |
| --- | --- |
| CC(=O)N1CCC(N[C@@H]2CO[C@H](CNC(=O)c3cccs3)[C@H]2O)CC1 | 1.318 |
| COc1ccc(OC)c(CN(C)c2ncc(S(N)(=O)=O)s2)c1 | -0.04358 |
| CNS(=O)(=O)CC1CCCN1C(=O)c1cccc(Cl)c1 (stereo unspecified) | -8.436 |
| CCCNC(=O)c1cc(OC)c(OC)cc1N(C)S(C)(=O)=O | -23.04 |
| CCC(C(=O)NCc1ccncc1)N(c1ccc(OC)cc1)S(C)(=O)=O (stereo unspecified) | -7.147 |
| Cc1ccc(OCC(=O)NCc2ccco2)nc1 | -11.41 |
| Cc1nc(N(C)C/C=C/c2ccccc2)c2cnn(C)c2n1 | 1.614 |
| NC(=O)COc1ccc(C(=O)NCCc2ccco2)cc1 | -0.9721 |
| Cc1ccc2[nH]c(CN(C)c3cc(CN)nc(C)n3)nc2c1 | -0.384 |
| CC(C)c1nnc2n1CCN(C(=O)c1ccc(CN(C)C)cc1)C2 | -8.921 |
| O=C(O)c1cccc(N2C[C@H](NC(=O)C3CCOCC3)[C@@H](C3CC3)C2)n1 | -12.83 |
| CNC(=O)NC(=O)CN1CCN(CC(F)(F)F)CC1(C)C | -1.445 |
| CC(C)S(=O)(=O)CC(=O)N(Cc1ccsc1)c1ccccc1 | -3.342 |
| CC(C)(C)C(=O)N1CCC(c2noc(C3CCC(=O)N3)n2)CC1 (stereo unspecified) | 136.3 |
| COCCNC(=O)[C@]12COC[C@H]1CN(c1cc(OC)ncn1)C2 | -2.209 |
| Cc1csc(N2CCN(C(=O)c3cc(C4CC4)[nH]n3)CC2)n1 | -15.84 |
| Cn1nnc2c1C(COCC1CC1)CN(C(=O)Cc1ccsc1)C2 (stereo unspecified) | 2.514 |
| Cc1nnc2n1CCN(Cc1csc(-c3ncccn3)n1)C2 | 110.5 |
